Records with an inconclusive call do not appear. Where a structure was tested more than once in an assay, its records may differ in their call. Activity calls are given as the source filed them. How the source made its calls: active means hit-call score of the fitted dose curve at least 0.9, where 1 is the maximum; inconclusive means response in the unintended direction; inactive means score below 0.9.
Molecular target: human Thyroid hormone Receptor beta (TRb), THRB (gene 7068) (UniProt P10828)
Sequence (P10828 whole entry, looked up): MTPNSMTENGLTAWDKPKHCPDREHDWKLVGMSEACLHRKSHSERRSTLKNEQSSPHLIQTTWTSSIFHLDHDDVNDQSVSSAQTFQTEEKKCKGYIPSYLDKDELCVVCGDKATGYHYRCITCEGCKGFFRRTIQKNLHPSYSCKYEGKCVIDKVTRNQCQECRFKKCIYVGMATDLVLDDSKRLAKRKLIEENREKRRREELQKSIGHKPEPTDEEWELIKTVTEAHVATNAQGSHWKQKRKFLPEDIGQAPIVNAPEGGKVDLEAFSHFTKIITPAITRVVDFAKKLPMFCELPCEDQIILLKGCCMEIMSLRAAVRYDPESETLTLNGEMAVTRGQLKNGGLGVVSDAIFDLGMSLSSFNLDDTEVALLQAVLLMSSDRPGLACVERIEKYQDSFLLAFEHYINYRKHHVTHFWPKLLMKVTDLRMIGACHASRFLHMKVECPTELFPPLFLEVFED
Experiment: ATG_hTRb_XSP2: Attagene TRANS-FACTORIAL Multi-Species (XSP2) HepG2 Assay for human Thyroid hormone Receptor beta (TRb) (AID 2283840);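 further: actives raise reporter mRNA so potency reflects agonist-like gain of signal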
Summary of the method: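 Transient transfection of human HepG2 with multi-species NR-Gal4/GAL4-UAS reporter constructs; 24 h compound treatment; RNA isolation, reverse transcription, PCR and HpaI digest; capillary electrophoresis of labeled fragments; activity fitted upward versus DMSO.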

Compound | outcome | AC50
O=C(Oc1ccccc1)c1ccc(O)cc1 | inactive | 
CN(C)C(=N)N=C(N)N | inactive | 
O=c1cc(-c2ccccc2)oc2cc(O)cc(O)c12 | inactive | 100 µM (active)

Tested on: Sodium/Iodide Symporter (NIS), SLC5A5 (gene 6528)
Experiment: CPHEA_Stoker_NIS_Inhibition_RAIU: CPHEA's Radioactive Iodide Uptake (RAIU) Assay for Sodium/Iodide Symporter (NIS) Inhibition, Stoker and Laws Labs (AID 2283841)
Summary of the method: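 hNIS-HEK293T-EPA cells incubated 2 h at room temperature with compound (0.001–100 uM, 0.5% DMSO) and 329 pM final 125I in HBSS/10 mM HEPES, pH 7.4. Intracellular 125I counted; normalised to DMSO maximal uptake, triplicate, three biological replicates.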

Compound | outcome | AC50
O=C1c2ccccc2C(=O)N1SC1CCCCC1 | inactive | 
CSc1nc(NC2CC2)nc(NC(C)(C)C)n1 |  | 10 µM (active)
CCCCCCCCCCCCCOS(=O)(=O)O | inactive | 
c1ccc2[nH]ccc2c1 | inactive | 
Cc1ccc(S)cc1 | inactive | 
CC(C)=CCCC(C)=CCCC(C)=CCO | inactive | 
CCCCCCCCCCCCCCCCCC(=O)OCC(CC)CCCC (configuration not stated) | inactive | 
BrC1CCC(Br)C(Br)CCC(Br)C(Br)CCC1Br (configuration not stated) | inactive | 
CCN(CC)c1ccc2c(-c3ccccc3C(=O)O)c3ccc(=[N+](CC)CC)cc-3oc2c1 | inactive | 
CCN(CC)CCOC(=O)c1ccc(N)cc1 | inactive | 
c1ccc(CCCc2ccccn2)cc1 | inactive | 
CC(C)C[C@H]1C(=O)N2CCC[C@H]2[C@]2(O)O[C@](NC(=O)[C@@H]3C=C4c5cccc6[nH]c(Br)c(c56)C[C@H]4N(C)C3)(C(C)C)C(=O)N12 | inactive | 
O=c1cc(-c2ccccc2)oc2cc(O)cc(O)c12 | inactive | 
COc1cc(C(C)(C)C)c(O)c(C(C)(C)C)c1 | inactive | 
Cc1ccc(O)c(C(C)(C)C)c1 | inactive | 
CCCCCCCCC | inactive | 

Tested on: not listed separately
Experiment: CPHEA_Stoker_NIS_Cytotoxicity: Cytotoxicity Assessment for CPHEA's Radioactive Iodide Uptake (RAIU) Assay for Sodium/Iodide Symporter (NIS) Inhibition, Stoker and Laws Labs (AID 2283897);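 on AC50: active means loss of ATP signal versus DMSO meaning cytotoxicity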
Summary of the method: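 hNIS-HEK293T-EPA cells, human NIS expressed in HEK293T, treated 2 h with chemicals (0.001–100 uM, 0.5% final DMSO). ATP content read by CellTiter-Glo luminescence; loss of signal analysed relative to DMSO.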

Compound | AC50 | outcome
O=C1c2ccccc2C(=O)N1SC1CCCCC1 | 79.4 µM (active) | 
CSc1nc(NC2CC2)nc(NC(C)(C)C)n1 |  | inactive
CCCCCCCCCCCCCOS(=O)(=O)O |  | inactive
Cc1ccc(S)cc1 |  | inactive
CC(C)=CCCC(C)=CCCC(C)=CCO |  | inactive
CCCCCCCCCCCCCCCCCC(=O)OCC(CC)CCCC (configuration not stated) |  | inactive
O=C(Oc1ccccc1)c1ccc(O)cc1 |  | inactive
BrC1CCC(Br)C(Br)CCC(Br)C(Br)CCC1Br (configuration not stated) |  | inactive
CCN(CC)c1ccc2c(-c3ccccc3C(=O)O)c3ccc(=[N+](CC)CC)cc-3oc2c1 | 13.3 µM (active) | 
CCN(CC)CCOC(=O)c1ccc(N)cc1 |  | inactive
c1ccc(CCCc2ccccn2)cc1 |  | inactive
CC(C)C[C@H]1C(=O)N2CCC[C@H]2[C@]2(O)O[C@](NC(=O)[C@@H]3C=C4c5cccc6[nH]c(Br)c(c56)C[C@H]4N(C)C3)(C(C)C)C(=O)N12 |  | inactive
O=c1cc(-c2ccccc2)oc2cc(O)cc(O)c12 |  | inactive
COc1cc(C(C)(C)C)c(O)c(C(C)(C)C)c1 |  | inactive
CC(C)=CCC[C@](C)(O)[C@@H]1CC=C(C)CC1 |  | inactive
Cc1ccc(O)c(C(C)(C)C)c1 |  | inactive
CCCCCCCCC |  | inactive
